The text below walks through data of PubChem BioAssay (NCATS).

Records with an inconclusive call do not appear. Active and inactive are the calls of the source. Calls follow the shape of the dose curve; as a rule, active = well fitted inhibition curve with a large enough effect; inconclusive = small, poorly fitted or top-dose-only effect; inactive = flat fitted curve, though single readings scatter. Peptide text beside a SMILES is read from it.

What all share (assay): qHTS profiling for inhibitors of Plasmodium falciparum proliferation (AID 504749); also: nearly all actives have a fitted effect of over 60% in size
Holding throughout (details): P. falciparum in erythrocytes, SYBR Green DNA, 72 h; series mostly up to 28.7 µM

For one assay, the system named is CP215. The method, boiled down: (§1)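 P. falciparum-infected erythrocytes (0.3% parasitemia, 2.5% hematocrit final) were exposed to compounds for 72 h at 37 C in 5% CO2, then lysed with SYBR Green buffer overnight at room temperature; parasite DNA fluorescence was normalized to artemisinin and DMSO controls.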
A further assay concerns CP217. The essentials: as §1
Another assay deals with CP237. The essentials: as §1
Another assay concerns CP238. The method, boiled down: as §1
A further assay deals with CP247. The method, boiled down: as §1
The next assay deals with CP250. The method, boiled down: as §1
The subject of another assay is CP252. The essentials:
as §1

Another assay concerns CP256. The method, boiled down: as §1
The subject of a further assay is CP260. The method, boiled down: as §1
For another assay, the system named is CP262. The method, boiled down:
as §1

In the next assay the test system is CP265. The essentials:
as §1

The next assay has as its system CP266. The essentials:
as §1

The test system of another assay is CP268. The method, boiled down:
as §1

A further assay concerns CP269. The essentials: as §1
Another assay has as its system CP286. The essentials:
as §1

In a further assay the test system is CP291. The essentials:
as §1

In another assay the test system is CP297. The essentials:
as §1

In a further assay the test system is CP305. The essentials:
as §1

The next assay has as its system CP315. The method, boiled down:
as §1

Another assay has as its system CP325. The essentials:
as §1
Potency is read from the fitted curve at half-maximal effect.

For `CCCCCCCCCCCCCC[n+]1ccc(C)cc1`, the Potency with CP215 was 4260 nM (active); in the assay on CP217, 3980 nM (active); with CP237, 3550 nM (active); in the assay on CP238, 4470 nM (active); in the assay on CP247, 3980 nM (active); in the assay with CP250, 3980 nM (active). Besides, the Potency in the assay on CP252 was 4470 nM (active); with CP256, 5010 nM (active); in the assay with CP260, 2510 nM (active); in the assay with CP265 it was 4470 nM (active); in the assay on CP266 it was 4260 nM (active); in the assay with CP268, 1690 nM (active). The Potency with CP269 was 1690 nM (active); in the assay on CP286, 1260 nM (active); in the assay on CP291 it was 4260 nM (active); in the assay with CP297 it was 4780 nM (active); in the assay on CP305 it was 2390 nM (active); in the assay on CP315 it was 4780 nM (active). For the same compound, the Potency in the assay with CP325 was 3380 nM (active). In the assay on CP262, the Potency result was “inactive”.
In the case of `CCCCCCCCCCCCCCCC(=O)OCC(COC(=O)CCCCCCCCCCCCCCC)OC(=O)CCCCCCCCCCCCCCC`, the Potency entry with CP215, in the assay on CP217, in the assay with CP237, in the assay on CP238, with CP247 and with CP250 was “inactive” throughout. Moreover, the Potency result in the assay on CP252, in the assay with CP256, in the assay with CP260, in the assay with CP262, in the assay on CP265 and in the assay with CP266 was “inactive” throughout. Also, the Potency result with CP268, in the assay with CP269, in the assay on CP286, in the assay on CP291, in the assay on CP297 and in the assay with CP305 was “inactive” each time. Further, the Potency entry in the assay with CP315 and in the assay with CP325 was “inactive” each time.
For the compound `O=C1C(=O)c2ncccc2-c2cccnc21`, the Potency is 1350 nM (active) in the assay on CP215; 1260 nM (active) in the assay on CP217; 1000 nM (active) in the assay on CP237; 1000 nM (active) in the assay on CP238; 1580 nM (active) in the assay on CP247; 1260 nM (active) with CP250. Also, the Potency with CP252 is 2510 nM (active); with CP256 it was 1000 nM (active); with CP260, 891 nM (active); with CP262, 6010 nM (active); with CP265, 891 nM (active); with CP266, 849 nM (active). For the same compound, the Potency with CP268 is 1510 nM (active); in the assay on CP269 it was 1200 nM (active); in the assay on CP286 it was 1000 nM (active); in the assay with CP291 it was 1690 nM (active); in the assay with CP297 it was 1070 nM (active); in the assay with CP305, 1200 nM (active). Further, the Potency in the assay with CP315 was 2690 nM (active); with CP325, 1900 nM (active).
Turning to `COc1ccc2c3c1O[C@H]1C[C@@H](O)C=C[C@@]31CCN(C)C2`, the Potency entry in the assay with CP215, in the assay on CP217, in the assay with CP237, in the assay on CP238, in the assay with CP247 and in the assay on CP250 was “inactive” throughout. Besides, the Potency entry in the assay on CP252, in the assay on CP256, with CP260, in the assay on CP262, in the assay with CP265 and in the assay on CP266 was “inactive” each time. Further, the Potency entry in the assay on CP268, in the assay on CP269, in the assay on CP286, in the assay with CP291, in the assay with CP297 and in the assay on CP305 was “inactive” in each case. Also, the Potency result with CP315 and in the assay on CP325 was “inactive” in each case.
In the case of `CCCCCCC(O)C/C=C/CCCCCCCC(=O)O` (stereo not given), the Potency entry in the assay on CP215, in the assay with CP217, in the assay on CP237, in the assay on CP238, in the assay with CP247 and with CP250 was “inactive” throughout. Also, the Potency entry with CP252, in the assay on CP256, in the assay on CP260, in the assay with CP262, in the assay with CP265 and in the assay on CP266 was “inactive” each time. In addition, the Potency result with CP268, in the assay with CP269, with CP286, with CP291, in the assay with CP297 and with CP305 was “inactive” each time. The Potency result in the assay with CP315 and in the assay with CP325 was “inactive” throughout.
`Oc1cc(O)c2c(c1)OC(c1ccc(O)c(O)c1)C(O)C2` (stereo not given): the Potency entry with CP215, in the assay on CP217, in the assay with CP237, in the assay on CP238, in the assay on CP247 and in the assay on CP250 was “inactive” throughout. Also, the Potency result with CP252, in the assay on CP256, with CP260, in the assay on CP262, in the assay on CP265 and with CP266 was “inactive” in each case. For the same compound, the Potency entry in the assay on CP268, in the assay with CP269, in the assay on CP286, with CP291, in the assay with CP297 and in the assay with CP305 was “inactive” throughout. Also, the Potency entry with CP315 and with CP325 was “inactive” throughout.
For the compound `Nc1c(N=Nc2ccc(-c3ccc(N=Nc4cc(S(=O)(=O)O)c5ccccc5c4N)cc3)cc2)cc(S(=O)(=O)O)c2ccccc12`, the Potency entry in the assay on CP215, with CP217, with CP237, with CP238, in the assay with CP247 and with CP250 was “inactive” in each case. In addition, the Potency entry in the assay with CP252, with CP256, in the assay on CP260, in the assay with CP262, in the assay on CP265 and with CP266 was “inactive” each time. Besides, the Potency entry in the assay with CP268, with CP269, in the assay with CP286, with CP291, in the assay on CP297 and in the assay with CP305 was “inactive” each time. Further, the Potency entry with CP315 and in the assay on CP325 was “inactive” each time.
For `Cc1c(C)c2c(c(C)c1O)CC[C@@](C)(CCC[C@H](C)CCC[C@H](C)CCCC(C)C)O2`, the Potency entry in the assay with CP215, in the assay on CP217, in the assay on CP237, with CP238, in the assay on CP247 and in the assay on CP250 was “inactive” throughout. Further, the Potency entry with CP252, in the assay with CP256, in the assay on CP260, with CP262, in the assay with CP265 and with CP266 was “inactive” in each case. Also, the Potency entry in the assay with CP268, in the assay with CP269, in the assay with CP286, in the assay on CP291, in the assay on CP297 and in the assay on CP305 was “inactive” throughout. The Potency result with CP315 and with CP325 was “inactive” in each case.
Turning to `CC(NNC(=O)c1ccccc1)c1ccccc1` (stereo not given), the Potency entry in the assay on CP215, in the assay with CP217, in the assay with CP237, with CP238, in the assay on CP247 and in the assay on CP250 was “inactive” in each case. The Potency result in the assay on CP252, in the assay with CP256, with CP260, in the assay with CP262, with CP265 and with CP266 was “inactive” throughout. Also, the Potency result with CP268, in the assay on CP269, with CP286, in the assay on CP291, in the assay with CP297 and with CP305 was “inactive” in each case. The Potency result in the assay with CP315 and in the assay with CP325 was “inactive” each time.
With `CC(=O)N[C@@H](CC(=O)O)C(=O)N[C@@H](CCC(=O)O)C(=O)O` (Ac-Asp-Glu-OH), the Potency entry with CP215, in the assay with CP217, in the assay with CP237, in the assay with CP238, with CP247 and with CP250 was “inactive” each time. In addition, the Potency result in the assay on CP252, in the assay with CP256, in the assay with CP260, in the assay with CP262, in the assay with CP265 and in the assay on CP266 was “inactive” throughout. The Potency entry in the assay on CP268, in the assay on CP269, in the assay with CP286, with CP291, in the assay on CP297 and with CP305 was “inactive” throughout. Besides, the Potency result with CP315 and in the assay with CP325 was “inactive” each time.
